A short description of test [1]: ATG_CRE_CIS: Attagene CIS-FACTORIAL HepG2 Assay for human cAMP Responsive Element (CRE) binding protein 3 (AID 2282926). Conditions: HepG2 CRE cis-reporter, Attagene multiplexed mRNA; actives raise or lower the signal. The method, boiled down:
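Endogenous CRE-binding activity in HepG2 is reported through a cis-regulated transfected reporter. Following a day of exposure, mRNA levels are determined by reverse transcription PCR and fluorescent fragment analysis; fits run in both directions versus DMSO.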

In test [2] the target is CCAAT/enhancer-binding protein beta (Homo sapiens) (UniProt P17676). Put plainly: ATG_C_EBP_CIS: Attagene CIS-FACTORIAL HepG2 Assay for human CCAAT/Enhancer Binding Protein (C/EBP) beta (AID 2282927). Conditions: HepG2 Attagene cis-factorial transcription factor reporter; actives raise or lower the signal. The method, boiled down: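 HepG2, transient MRTU transfection, 24 h treatment. RT-PCR plus CE fluorescence; DMSO negative control, bidirectional fit.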
Sequence of CCAAT/enhancer-binding protein beta (Homo sapiens) (P17676 whole entry, looked up): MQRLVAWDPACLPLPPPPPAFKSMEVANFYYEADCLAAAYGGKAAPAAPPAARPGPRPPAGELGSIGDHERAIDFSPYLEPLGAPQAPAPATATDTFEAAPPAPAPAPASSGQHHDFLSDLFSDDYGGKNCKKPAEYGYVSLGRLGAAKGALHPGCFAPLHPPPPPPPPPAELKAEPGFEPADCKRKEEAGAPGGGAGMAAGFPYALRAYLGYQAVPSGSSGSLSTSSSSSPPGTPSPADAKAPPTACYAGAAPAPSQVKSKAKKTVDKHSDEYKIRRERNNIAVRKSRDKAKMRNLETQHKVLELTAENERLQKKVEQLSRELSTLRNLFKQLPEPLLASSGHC

A short description of test [3]: ATG_CMV_CIS: Attagene CIS-FACTORIAL HepG2 Assay for human CMV (Internal Marker) (AID 2282928).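 Note: endpoint acts as a background internal control marker rather than a target.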 Conditions: HepG2 CMV promoter reporter, transcription factor profiling; actives raise or lower the signal. Put shortly: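 Cell system: HepG2, transiently transfected multiple reporter units under cis promoters. Exposure: 24 h. Detection: RT-PCR, FAM labeling, HpaI digestion, capillary electrophoresis. Analysis: bidirectional, DMSO baseline.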

Test [4] can be described thus: ATG_DR4_LXR_CIS: Attagene CIS-FACTORIAL HepG2 Assay for human Liver X Receptor (LXR), DR4 submotif (AID 2282929). Conditions: HepG2 Attagene DR4 cis-reporter, mRNA transcription; actives raise or lower the signal. Put shortly: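 Fluorescence intensity of labelled reporter cDNA fragments, separated by capillary electrophoresis, gives the signal. HepG2 cells bearing cis-regulated reporter constructs were treated 24 h; activity fitted bidirectionally relative to DMSO negative control.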

Test [5] has as its target Aryl hydrocarbon receptor (Homo sapiens) (UniProt P35869). Kind of test: ATG_Ahr_CIS: Attagene CIS-FACTORIAL HepG2 Assay for human Aryl Hydrocarbon Receptor (Ahr) (AID 2282930). Particulars: HepG2 AhR cis-factorial reporter transcription; actives raise or lower the signal. Put shortly: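 Endogenous factor activity is tracked through cis-promoter reporter units transfected into HepG2 cells. Transcript levels at 24 h are read by fluorescent RT-PCR and capillary electrophoresis, with activity in either direction scored relative to DMSO.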

Test [6] can be described thus: ATG_AP_2_CIS: Attagene CIS-FACTORIAL HepG2 Assay for human Activator Protein 2 (AP-2) (AID 2282932). Conditions: HepG2 AP-2 cis-reporter, Attagene transcription factor profiling; actives raise or lower the signal. Put shortly:
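HepG2 cells transiently transfected with cis-element reporter units and exposed for 24 h. Reporter mRNA measured by RT-PCR, FAM labelling, HpaI digestion and capillary electrophoresis. Changes in either direction fitted relative to DMSO.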

Test [7] has as its target Transcription factor E2F1 (Homo sapiens) (UniProt Q01094). Kind of test: ATG_E2F_CIS: Attagene CIS-FACTORIAL HepG2 Assay for human E2F Transcription Factor 1 (AID 2282935). Conditions: HepG2 Attagene cis-reporter, E2F reporter RNA transcripts; actives raise or lower the signal. Put shortly: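 Endogenous E2F1 activity read through cis-promoter reporter units transfected into HepG2. After 24 h compound treatment, reporter mRNA measured by RT-PCR, HpaI digestion and capillary electrophoresis. Bidirectional fit versus DMSO.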

A short description of test [8]: ATG_E_Box_CIS: Attagene CIS-FACTORIAL HepG2 Assay for human Enhancer Box (E-box) (AID 2282936). Conditions: HepG2 E-box cis-reporter transcription, actives raise or lower the signal. The method, boiled down: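 HepG2 cells transiently transfected with multiplexed cis-element reporter units, dosed 24 h; reporter mRNA quantified by RT-PCR, 6-FAM labelling, HpaI digestion and capillary electrophoresis. E-box (USF1) signal fitted bidirectionally vs DMSO.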

A short description of test [9]: ATG_EGR_CIS: Attagene CIS-FACTORIAL HepG2 Assay for human Early Growth Response 1 (EGR1) (AID 2282938). Conditions: HepG2 Attagene CIS-FACTORIAL EGR reporter mRNA; actives raise or lower the signal. Put shortly: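 Activity is taken as induction or loss of reporter mRNA versus DMSO, fitted bidirectionally. Transcripts from cis-regulated reporter units in transiently transfected HepG2 were measured after 24 h by RT-PCR with capillary electrophoresis.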

A short description of test [10]: ATG_M_19_CIS: Attagene CIS-FACTORIAL HepG2 Assay for M19 Transcription Factor (Internal Marker) (AID 2282939). Conditions: HepG2 Attagene CIS-FACTORIAL M19 internal marker reporter; actives raise or lower the signal. The method, boiled down:
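Transfect HepG2 with MRTU reporter library → dose chemical, 24 h → isolate total RNA, reverse-transcribe with oligo(dT) → PCR, 6-FAM label, HpaI cut (2 h, 37 C) → capillary electrophoresis. Bidirectional fit vs DMSO.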

The nature of test [11]: ATG_ERE_CIS: Attagene CIS-FACTORIAL HepG2 Assay for Estrogen Response Element (ERE) (AID 2282940). Conditions: HepG2 ERE cis-reporter, Attagene RNA transcript; actives raise or lower the signal. Put shortly:
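Transient MRTU transfection of human HepG2; cis-element promoters; 24 h dosing; total RNA → RT (oligo dT) → PCR → 6-FAM primer extension → HpaI digest → CE fluorescence. Bidirectional fit, DMSO baseline.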

Test [12] can be described thus: ATG_Ets_CIS: Attagene CIS-FACTORIAL HepG2 Assay for human Erythroblast Transformation Specific (ETS) (AID 2282941). Conditions: HepG2 ETS cis-reporter transcription, actives raise or lower the signal. Put shortly: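 After transient cis-reporter transfection, HepG2 cells receive test chemical for 24 h. Reporter mRNA levels, measured by RT-PCR and capillary electrophoresis fluorescence, are analysed bidirectionally relative to the DMSO baseline.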

For test [13], the target named is Hepatocyte nuclear factor 3-beta (Homo sapiens) (UniProt Q9Y261). Put plainly: ATG_FoxA2_CIS: Attagene CIS-FACTORIAL HepG2 Assay for human Forkhead box A2 (FOXA2) (AID 2282942). Particulars: HepG2 cis-reporter transcription factor activity, 24 h; actives raise or lower the signal. The method, boiled down:
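Reporter transcript induction is measured by fluorescence after capillary electrophoresis of RT-PCR products from HepG2 cells exposed 24 h. Cis-regulated reporter units report endogenous factor activity; curves fitted both directions against DMSO.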

Test [14] in a line: ATG_FoxO_CIS: Attagene CIS-FACTORIAL HepG2 Assay for human Forkhead box O (FoxO) (AID 2282943). Particulars: HepG2 Attagene cis-reporter, FoxO element, mRNA; actives raise or lower the signal. Put shortly: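 Transfected HepG2 reporter cells exposed to test chemical for 24 h; reporter RNA measured by reverse transcription, PCR and fluorescent capillary electrophoresis; curves fitted for increases and decreases against DMSO.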

The nature of test [15]: ATG_AP_1_CIS: Attagene CIS-FACTORIAL HepG2 Assay for human Activator Protein 1 (AP-1) (AID 2282931). Conditions: HepG2 Attagene cis-factorial AP-1 reporter mRNA; actives raise or lower the signal. The method, boiled down:
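Multiplexed HepG2 reporter assay, 24 h dosing. mRNA induction detected by RT-PCR plus capillary electrophoresis. Activity fitted in both directions against DMSO.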

Test [16] is described as follows: ATG_BRE_CIS: Attagene CIS-FACTORIAL HepG2 Assay for human Bone Morphogenetic Protein (BMP) Response Element (BRE) (AID 2282933). Conditions: HepG2 BMP response element reporter, Attagene transcription factor profiling; actives raise or lower the signal. Put shortly: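 Transient MRTU transfection of human HepG2 liver cells; 24 h compound treatment; total RNA isolated, reverse-transcribed, PCR-amplified, 6-FAM labelled, HpaI-cut, capillary electrophoresis. DMSO = negative control/baseline, bidirectional fit.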

Test [17] can be described thus: ATG_M_61_CIS: Attagene CIS-FACTORIAL HepG2 Assay for M61 Transcription Factor (Internal Marker) (AID 2282937). Conditions: HepG2 Attagene CIS-FACTORIAL M61 internal marker reporter; actives raise or lower the signal. Put shortly: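 Endogenous transcription factor activity in HepG2 is read through transiently transfected cis-element reporter units. After 24 h dosing, RNA undergoes reverse transcription, PCR and primer extension with 6-FAM before capillary electrophoresis; DMSO-referenced bidirectional fit.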

Test [18] is described as follows: ATG_GATA_CIS: Attagene CIS-FACTORIAL HepG2 Assay for human GATA Binding Protein (AID 2282944). Particulars: HepG2 GATA cis-element reporter, Attagene multiplex mRNA; actives raise or lower the signal. Put shortly: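 Transient MRTU transfection, HepG2, 24 h compound exposure. Total RNA → oligo(dT) RT → PCR → 6-FAM primer extension → HpaI cut → CE. Bidirectional fit vs DMSO.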

Test [19] can be described thus: ATG_GLI_CIS: Attagene CIS-FACTORIAL HepG2 Assay for human Zinc Finger Protein GLI1 (AID 2282945). Conditions: HepG2, Attagene cis-factorial reporter mRNA, GLI element; actives raise or lower the signal. The method, boiled down:
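Transiently transfected HepG2 cells report endogenous transcription factor activity via cis-element-driven reporter units. After 24 h compound exposure, reporter mRNA was measured by RT-PCR with capillary electrophoresis; bidirectional fitting against DMSO baseline.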

As a reminder, the AC50 is the concentration at which the activity in the assay is half-maximal.

The source made the active and inactive calls. Rule for the calls: active = hit-call score of the fitted dose curve at least 0.9, where 1 is the maximum; inactive = score below 0.9.

Sequence of Hepatocyte nuclear factor 3-beta (Homo sapiens) (Q9Y261 whole entry, looked up): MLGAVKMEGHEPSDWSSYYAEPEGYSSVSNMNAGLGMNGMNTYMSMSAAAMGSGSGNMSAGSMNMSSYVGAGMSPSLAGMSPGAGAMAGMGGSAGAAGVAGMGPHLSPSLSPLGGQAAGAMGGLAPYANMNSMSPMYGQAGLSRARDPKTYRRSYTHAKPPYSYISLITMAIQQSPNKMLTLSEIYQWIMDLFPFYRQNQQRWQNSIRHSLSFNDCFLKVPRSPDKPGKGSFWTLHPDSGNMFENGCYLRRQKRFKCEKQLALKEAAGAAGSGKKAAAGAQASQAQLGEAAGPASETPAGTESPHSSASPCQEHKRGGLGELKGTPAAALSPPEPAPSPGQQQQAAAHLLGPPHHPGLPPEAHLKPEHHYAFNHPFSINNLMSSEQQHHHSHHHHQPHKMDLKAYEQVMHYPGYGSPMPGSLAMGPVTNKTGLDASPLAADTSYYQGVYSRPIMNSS
Sequence of Transcription factor E2F1 (Homo sapiens) (Q01094 whole entry, looked up): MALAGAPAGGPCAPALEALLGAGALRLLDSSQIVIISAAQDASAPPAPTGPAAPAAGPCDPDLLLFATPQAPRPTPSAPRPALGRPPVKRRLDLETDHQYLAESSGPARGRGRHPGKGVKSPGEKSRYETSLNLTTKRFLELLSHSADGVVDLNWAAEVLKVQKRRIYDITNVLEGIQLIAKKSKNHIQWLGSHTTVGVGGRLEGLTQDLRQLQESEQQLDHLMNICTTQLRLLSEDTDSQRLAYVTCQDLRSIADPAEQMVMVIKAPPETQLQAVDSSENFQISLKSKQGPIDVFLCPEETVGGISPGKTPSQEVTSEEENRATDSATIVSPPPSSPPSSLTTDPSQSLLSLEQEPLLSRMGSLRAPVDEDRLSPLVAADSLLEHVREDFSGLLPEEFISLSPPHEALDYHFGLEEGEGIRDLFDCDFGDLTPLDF
Sequence of Aryl hydrocarbon receptor (Homo sapiens) (P35869 whole entry, looked up): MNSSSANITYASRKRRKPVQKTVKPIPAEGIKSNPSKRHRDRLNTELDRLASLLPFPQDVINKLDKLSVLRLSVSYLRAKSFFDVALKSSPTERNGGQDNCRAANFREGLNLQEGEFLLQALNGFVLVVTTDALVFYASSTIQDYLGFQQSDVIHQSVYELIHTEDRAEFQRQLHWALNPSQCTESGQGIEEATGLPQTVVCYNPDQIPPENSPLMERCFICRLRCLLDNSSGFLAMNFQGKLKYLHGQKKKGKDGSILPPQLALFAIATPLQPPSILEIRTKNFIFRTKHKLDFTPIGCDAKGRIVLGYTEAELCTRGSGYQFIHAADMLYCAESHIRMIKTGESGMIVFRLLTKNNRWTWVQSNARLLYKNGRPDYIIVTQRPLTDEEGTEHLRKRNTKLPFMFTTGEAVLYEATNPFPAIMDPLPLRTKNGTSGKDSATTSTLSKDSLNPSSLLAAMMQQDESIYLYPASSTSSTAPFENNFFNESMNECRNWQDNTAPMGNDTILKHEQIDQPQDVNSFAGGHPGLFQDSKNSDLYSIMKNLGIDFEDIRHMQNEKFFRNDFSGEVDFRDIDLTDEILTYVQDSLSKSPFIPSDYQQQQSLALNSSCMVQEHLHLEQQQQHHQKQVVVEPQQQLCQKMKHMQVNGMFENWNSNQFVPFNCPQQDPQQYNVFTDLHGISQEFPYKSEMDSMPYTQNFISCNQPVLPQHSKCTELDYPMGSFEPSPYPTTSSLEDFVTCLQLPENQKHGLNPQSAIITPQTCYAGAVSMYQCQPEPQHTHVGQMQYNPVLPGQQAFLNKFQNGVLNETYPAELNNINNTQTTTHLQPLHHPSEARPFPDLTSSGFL

As for `BrC1CCC(Br)C(Br)CCC(Br)C(Br)CCC1Br` (configuration not stated), the result in [1], in test [2], in test [4], in test [5], in test [6] and in [7] was inactive. For the same molecule, the result in [8], in test [10], in [11] and in test [13] was inactive. Further, the half-maximal activity concentration (AC50) is 23.9 µM (active) in [3], 35.9 µM (active) in test [9], 143 µM (active) in test [12] and 87 µM (active) in [14].

In the case of `O=C1c2ccccc2C(=O)N1SC1CCCCC1`, the outcome in test [1], in test [2], in [3], in test [7], in test [8] and in [17] was inactive. Also, the result in test [13] and in test [19] was inactive. The AC50 in test [4] is 170 µM (active); in [15], 84.5 µM (active); in [6] it was 129 µM (active); in test [16], 75.1 µM (active); in [9], 65.6 µM (active); in test [10] it was 186 µM (active). Also, the AC50 in test [14] is 172 µM (active); in test [18] it was 144 µM (active).

For the molecule `O=C(O)CCSCCC(=O)O`, the molecule was called inactive in [1], in [2], in [3], in [4], in test [5] and in test [6]. Further, the outcome in [16], in test [7], in [8], in test [17], in test [9] and in test [10] was inactive. Besides, the molecule was classed as inactive in test [12], in test [13], in test [14] and in [19].

Consider `CC(C)=CCO`, for which the outcome in [1], in test [2], in test [3], in [4], in test [15] and in [6] was inactive. The outcome in test [16], in [7], in [8], in test [17], in test [9] and in test [12] was inactive. Further, the result in test [13], in test [14], in [18] and in [19] was inactive.
